# Measured values: PubChem BioAssay AID488913 (National Center for Advancing Translational Sciences (NCATS), 2010)
# Records with an inconclusive call do not appear. Calls of active or inactive are those of the source. Calls follow the shape of the dose curve; as a rule, active = well fitted inhibition curve with a large enough effect; inconclusive = small, poorly fitted or top-dose-only effect, or effect the other way; inactive = no such curve, though single readings can be large or run the other way.
# Assay: Confirmation Concentration-Response Assay for lipid storage modulators: for probe SAR
# Settings: Drosophila S3 cells, BODIPY lipid droplet fluorescence, 18-24 h; series mostly up to 46.1 µM
# Description: NIH Molecular Libraries Probe Production Centers Network [MLPCN] NIH Chemical Genomics Center [NCGC] MLPCN Grant: 1 R03 MH085686-01 Assay Submitter (PI): Beller, Mathias; Max-Planck-Institut fur Biophysikalische Chemie NCGC Assay Overview: Storing lipids as a reservoir for energy or the anabolism of elementary metabolites is a common feature of probably all cells and is conserved from bacteria to humans. The universal cellular lipid storage organelle is the so-called lipid storage droplet (LD). Although ubiquitous, LDs share a simple structure composed of a hydrophobic core that harbors the storage lipids, which is shielded by a droplet-specific phospholipid monolayer to which proteins are attached. The current model of LD biogenesis involves an incorporation of the lipid core into the membrane leaflets of the endoplasmic reticulum (ER) followed by a subsequent budding-like maturation of a LD, which ultimately pinches off. Once released, LD volume can increase by localized lipogenesis or fusion of existing droplets. Storage lipids are re-mobilized enzymatically by lipase activity. Lipase regulation in the adipocyte is heavily studied and involves multiple components including catecholamine signaling, the LD-associated proteins Perilipin and comparative gene identification-58 (CGI-58) and at least two lipases named hormone sensitive lipase (HSL) and adipocyte triglyceride lipase (ATGL). LD regulation outside of the adipocyte is poorly understood and only few components are known. However, there is an urgent need to learn more about ectopic fat depots as mislocalized storage of lipids, for example in the liver or muscle, is an eminent health problem associated with insulin resistance or the metabolic syndrome. We developed a laser-scanning cytometer assay to enable 1,536-well screening and combined the results of the small molecules screen with an RNAi database based on lipid storage.
# We dispensed 4 uL of cells at 1.25 x 10^6 cells/mL into LoBase Aurora COC 1,536-well plates (black walled, clear bottom) with a bottle-valve solenoid-based dispenser (Aurora) to obtain 5,000 cells/well. Triacsin C (Sigma-Aldrich T-4540), an inhibitor of long-chain fatty acyl CoA synthetase that blocks synthesis of triglycerides, was used as a positive control for lipid under-storage. […] Fluorescence was detected by excitation of the fluorophores with a 488-nm laser on an Acumen Explorer (TTP Lab Tech). […] Cells were detected using channel 3 (575- 640 nm) with 5-um width and 100-um depth filters. The ratio of the total intensity in PMT channel 1 over total intensity of channel 3 was also calculated. […]
row,SMILES,Potency
1,CCOc1ccc(CCNC(=O)c2cc3sccc3n2Cc2ccc(F)cc2F)cc1OCC,56 nM (active)
2,CCC/C=C/C/C=C/C=C/C=N/NN=O,791 nM (active)
3,CCOc1ccc(CCNC(=O)c2ccccc2)cc1OCC,inactive
4,CCOC(=O)C1CCN(C(=O)C2(NC(=O)Nc3ccccc3Cl)CCCC2)CC1,787 nM (active)
